# From paper PMC12136788
# Whole data set: some 5,800 sequences, median “enrichment r” near 0.68, cut for the highest 2% near 11. Only a sample is shown.
# T1: UNK ZnF1-6 (called full-length) (human, UniProt Q9C0B0 30-357)
# T1 sequence: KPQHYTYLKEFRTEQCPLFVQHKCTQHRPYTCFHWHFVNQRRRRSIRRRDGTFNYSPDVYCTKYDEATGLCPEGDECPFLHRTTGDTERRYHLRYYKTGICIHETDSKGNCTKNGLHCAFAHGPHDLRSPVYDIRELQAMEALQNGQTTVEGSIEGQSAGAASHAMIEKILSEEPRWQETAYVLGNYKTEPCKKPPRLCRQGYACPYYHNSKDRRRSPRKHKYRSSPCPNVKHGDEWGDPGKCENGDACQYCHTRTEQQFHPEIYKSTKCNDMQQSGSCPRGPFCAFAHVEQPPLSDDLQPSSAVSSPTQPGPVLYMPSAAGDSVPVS
# B1: chr2:111862450:111862553:-|CDS|ENSG00000153107|unk|FALSE|unique (ssRNA)
# RNA: GGGAGUUCUACAGUCCGACGAUCUCUUUUUCAGGGGUGCAAAGGUUCAACAUUUCAAGCCAUAAUCAGUCUCCAAAGAGACAUAGUAUUUCUCAUUCUCCAAAUAGUAAUUCUAAUGGCUCCUUUCUUGCACCAGAAACGGAGCAACAGAGGAUUGAGCAUCA
# B2: chr7:83961326:83961382:-|CDS_3pUTR|ENSG00000075213|msi1_unk|FALSE|overlapping (ssRNA)
# RNA: GGGAGUUCUACAGUCCGACGAUCAAACAGGAGGACCCACGAAUUUGAGAGGGCACCCAGGAGUGUCUGAGCUGCAUUACCUCUAGAAACCUCAAACAAGUAGAAACUUGCCUAGACAAUAACUGGAAAAACAAAUGCAAUAUACAACAGAGGAUUGAGCAUCA
# B3: ENSG00000124766:be:win_3951|3pUTR|ENSG00000124766|bound_else_gene|NA|bound_elsewhere_windowed (ssRNA)
# RNA: GGGAGUUCUACAGUCCGACGAUCGUUUGGGGGAAAAAAAAGAAAAAAUCAUGCCAGCUAAUCAUGUCAAGUUCACUGCCUGUCAGAUUGUUGAUAUAUACCUUCUGUAAAUAACUUUUUUUGAGAAGGAAAUAAAAUCAGCUGCAACAGAGGAUUGAGCAUCA
# B4: chr17:29262523:29262623:-|3pUTR|ENSG00000108256|msi1_unk|FALSE|overlapping (ssRNA)
# RNA: GGGAGUUCUACAGUCCGACGAUCACUUUGACUGAUAUUGUAAUUUUCAAAUGUAUAAUAUGUUUACAGAUGUGCCCUGCAUUUAGUCUGCCUUGUUCCUAUUUUGAUUUUUGUUGAGUCUCCUGCCUGCUUGCCAAAAGCUAGCAACAGAGGAUUGAGCAUCA
# B5: chrX:149581652:149582231:-|three_prime_utr|ENSG00000267978|control|control|control (ssRNA)
# RNA: GGGAGUUCUACAGUCCGACGAUCCAAAUGUUCUUUUAAUGGUCAGUUUAAUGAACUUCACCAUCGAAGUUAAUGAAUGACAGUAGUCACACAUAUUGCUGUUUAUGUUAUUUAGGAGUAAGAUUCUUGCUUUUGAGUCACAUGCAACAGAGGAUUGAGCAUCA
# B6: chr15:48879495:48879609:+|3pUTR|ENSG00000255302|msi1|total|mutant (ssRNA)
# RNA: GGGAGUUCUACAGUCCGACGAUCGACACUAAAUGUGUGUGAAUGUACAAAGAAAACAAACCAUUGCUUAUGCUGUUAUAUACCCGAGAAAUUUUGUUUUGCUUGCUGUUUUAACUUGACAGAUGAAGGACUUCCGUUGAACUUCAACAGAGGAUUGAGCAUCA
# B7: chr16:87831719:87831834:-|3pUTR|ENSG00000103257|msi1_unk|FALSE|overlapping (ssRNA)
# RNA: GGGAGUUCUACAGUCCGACGAUCCCUGCGUUUGGAGGCCCCUGGGCUCUCACCCAGUCCCCACCCGCCUGCAGAGAGGGAACUAGGGCACCCCUUGUUUCUGUUGUUCCCGUGAAUUUUUUUCGCUAUGGGAGGCAGCCGAGGCAACAGAGGAUUGAGCAUCA
# B8: chr8:93925380:93925481:+|3pUTR|ENSG00000164951|msi1|total|mutant (ssRNA)
# RNA: GGGAGUUCUACAGUCCGACGAUCAUUUAUUUCUAAAUGUUUUGACUGGGCAUUUUUCUUUUAAUGAAAUAUGUGGACUGCUCCCGCAAACCCUAUUUUCAGCUACUAUUUGAAUAUUCUUGAACACCACCACUGAAGAGUUUCCAACAGAGGAUUGAGCAUCA
# B9: chr14:88572724:88572825:+|CDS|ENSG00000100722|unk|FALSE|unique (ssRNA)
# RNA: GGGAGUUCUACAGUCCGACGAUCGUGACACUUACAUAUGGUUCUUCUCGCCCUUCUAUUGAAAUUUAUCGACCACCUGCAAGUAGAAAUGCAGAUAGUGGUGUUCAUUUAAACAGGUUGCAAUUUCAACAGCAGCAGAAUAGUCAACAGAGGAUUGAGCAUCA
# B10: chr17:42200006:42200107:-|3pUTR|ENSG00000173757|unk|FALSE|unique (ssRNA)
# RNA: GGGAGUUCUACAGUCCGACGAUCAAGCUGCCGUUUGCCUUGGCUUGGUUUCAUACACUGAUUUAUUUUUCUAUGCCAGGCAGUAGAGUCUCUCUGCCUCUGAGGAGCAGGCUACCCGCAUCCCACUCAGCCCCUCCCUACCCCCAACAGAGGAUUGAGCAUCA
# B11: ENSG00000087269:stop:overlap|stop_codon|ENSG00000087269|stop_codon|NA|stop_codon (ssRNA)
# RNA: GGGAGUUCUACAGUCCGACGAUCGGCUGGCUGGUCUCGAAUUCCCGACCUCAGGUAAUCCACCUGCCUUGGCCCCCCAAUUAUAGGUGUGAGCCACAGCACCCAGCCAAAAAAGUAAUUUUUUUUAGAGUAAUAAUGCUAUAACAACAGAGGAUUGAGCAUCA
# B12: chr5:41382290:41382405:-|CDS|ENSG00000182836|unk|total|mutant (ssRNA)
# RNA: GGGAGUUCUACAGUCCGACGAUCGGCCAAAAAGCUCAUGCGGAAAUGGUCCGCCACUCAGACAAUGAAUUUUACUGGCCAGCCCGGAGCUGGAAUUCGUUAUUUUGAUCUUCGAAUUUCCACCAAGCCCAGAGACCCCGACAACAACAGAGGAUUGAGCAUCA
# B13: chr1:71064632:71064733:-|3pUTR|ENSG00000132485|msi1|total|mutant (ssRNA)
# RNA: GGGAGUUCUACAGUCCGACGAUCGCUAAGACAGGAUUACCCCGGCUUGCCUGAACUUUGGGCAUGGAAGAAAGACUGGAAACCCGUUGGAAACAACAUACUUAUGGAAAAGAAAGUCAGCCUUUUUAUGCUGUUAACAGAUGUCAACAGAGGAUUGAGCAUCA
# B14: chr1:183142599:183142700:+|CDS|ENSG00000135862|msi1|FALSE|unique (ssRNA)
# RNA: GGGAGUUCUACAGUCCGACGAUCAACGAGAUUGAAGGCACCCUAAACAAAGCCAAAGAUGAAAUGAAGGUCAGCGAUCUUGAUAGGAAAGUGUCUGACCUGGAGAAUGAAGCCAAGAAGCAGGAGGCUGCCAUCAUGGACUAUCAACAGAGGAUUGAGCAUCA
# Biological target: T1, UNK ZnF1-6 (called full-length)
# Experiment: nsRBNS (natural sequence RNA bind-n-seq); RBNS binding buffer (assumed for nsRBNS): 25 mM Tris pH 7.5, 150 mM KCl, 3 mM MgCl2, 0.01% Triton X-100, 500 ug/ml BSA, 20 U/ml SUPERase-In, 4 C; UNK is unkempt and MSI1 is Musashi-1; names of the RNAs are library labels; protein concentration not given here; high values mean tight binding
row,Binder,binding signal
1,B1,1.49 enrichment R
2,B2,0.962 enrichment R
3,B3,0.788 enrichment R
4,B4,0.807 enrichment R
5,B5,0.441 enrichment R
6,B6,0.453 enrichment R
7,B7,0.701 enrichment R
8,B8,0.657 enrichment R
9,B9,0.593 enrichment R
10,B10,0.936 enrichment R
11,B11,0.968 enrichment R
12,B12,0.445 enrichment R
13,B13,0.548 enrichment R
14,B14,0.678 enrichment R
